Results as given in PubChem BioAssay (Tox21).
Inconclusive results are not listed. The source made the active and inactive calls. Unless noted, calls come from the whole dose curve; as a rule, active = well fitted curve in the direction sought with a large enough effect in the repeat runs; inconclusive = weak or mixed curves; inactive = no such curve, though single readings can be large; an effect the other way counts as inactive or inconclusive.

Columns and labels:
[1] = qHTS assay for small molecules that induce genotoxicity in human embryonic kidney cells expressing luciferase-tagged ATAD5 (AID 651632); note: nearly all actives have a fitted effect of over 15% in size
Method in brief: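 Genotoxicity read-out via ATAD5-luciferase: HEK293T cells, 16 hr compound incubation at 37C, Amplite detection.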

[2] = qHTS assay for small molecule agonists of the p53 signaling pathway - cell viability (AID 651633; calls by dose curve;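 note: p53RE-bla HCT reporter cells with a stable beta-lactamase p53 reporter; series mostly up to about 83 µM; nearly all actives have a fitted effect of over 30% in size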)
Method in brief: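 p53RE-bla cells, seeded at 4,000 per well and rested 5 h at 37 C/5% CO2, received compounds in DMSO for 16 h at 37 C. CellTiter-Glo was then added, and luminescence was read after 30 min at room temperature to gauge cytotoxicity.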

[3] = qHTS assay for small molecules that induce genotoxicity in human embryonic kidney cells expressing luciferase-tagged ATAD5 - cell viability (AID 651634; calls by dose curve; note: nearly all actives have a fitted effect of over 25% in size)
Method in brief: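 Live-cell protease activity (CellTiter-Fluor, fluorescence) indicates viability. HEK293T cells with luciferase-tagged ATAD5; 15.5 hr compound treatment at 37C.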

[4] = qHTS assay for small molecule disruptors of the mitochondrial membrane potential - cell viability (AID 720634; calls by dose curve;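 note: human HepG2 liver cancer cells; series mostly up to about 83 µM; nearly all actives have a fitted effect of over 20% in size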)
Method in brief: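 Human hepatoma HepG2 cells were treated for 1 hr with test chemicals, then given m-MPI dye and CellTiter-Glo. Cell viability reflects luminescence proportional to cellular ATP.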

[5] = qHTS assay to test for compound auto fluorescence at 590 nm (red) in HepG2 cells (AID 720674)
Method in brief: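 Compound auto-fluorescence is scored relative to Rose Bengal sodium, measured at 540/590 nm in live HepG2 cultures after 1 hr compound contact (37 C, 5% CO2).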

[6] = qHTS assay to test for compound auto fluorescence at 535 nm (green) in HepG2 cells (AID 720675)
[7] = qHTS assay to test for compound auto fluorescence at 460 nm (blue) in HEK293 cells (AID 720678)
Method in brief: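 Triamterene serves as the blue fluorophore standard. Compound signal at 405/460 nm is read in HEK293 wells (2,000 cells, 10% dialyzed FBS) after overnight treatment at 37C.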

[8] = qHTS assay to test for compound auto fluorescence at 590 nm (red) in HEK293 cells (AID 720679)
Method in brief: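 We plated HEK293 cells in 10% dialyzed FBS medium, let them adhere for 4-5 hr, then added 23 nL compound. Overnight at 37C and 5% CO2 preceded fluorescence measurement at 540/590nm.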

[9] = qHTS assay to test for compound auto fluorescence at 460 nm (blue) in HEK293 cell free culture (AID 720681)
Method in brief: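 Test compounds were pinned into cell-free culture medium (DMEM with 10% FBS) and fluorescence was read directly at Ex/Em 405/460 nm. Signals were expressed as fluorescence equivalents of triamterene, with DMSO vehicle as control.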

[10] = qHTS assay to test for compound auto fluorescence at 535 nm (green) in HEK293 cell free culture (AID 720682)
Method in brief: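 Cell-free medium (DMEM, 10% FBS) receives compound or DMSO by pintool. Plate read directly at Ex 485/Em 535 nm. Signal converted to fluorescein equivalency.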

[11] = qHTS assay to test for compound auto fluorescence at 590 nm (red) in HEK293 cell free culture (AID 720683)
Method in brief: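 Tox21 10K library compounds were pinned into cell-free DMEM with 10% FBS and fluorescence was read at excitation 540 nm. Activity is expressed as Rose Bengal sodium equivalency.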

[12] = qHTS assay to test for compound auto fluorescence at 590 nm (red) in HepG2 cell free culture (AID 720684)
Method in brief: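 Measured in medium alone (MEM containing 10% FBS) following pintool addition of compound; emission at 590 nm with 540 nm excitation, referenced to Rose Bengal sodium.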

[13] = qHTS assay to test for compound auto fluorescence at 460 nm (blue) in HepG2 cell free culture (AID 720685)
Method in brief: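 Compound (23 nL) or DMSO pinned into cell-free MEM with 10% FBS; blue fluorescence read at 405/460 nm excitation/emission, expressed as auto-fluorescence equivalency to triamterene.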

[14] = qHTS assay to test for compound auto fluorescence at 535 nm (green) in HepG2 cell free culture (AID 720686)
[15] = qHTS assay to test for compound auto fluorescence at 460 nm (blue) in HepG2 cells (AID 720687)
Method in brief: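 Cells (2,000/well in MEM with 10% FBS) attached overnight at 37 C, then were exposed to compound or DMSO for 1 hr at 37 C, 5% CO2. Fluorescence read at Ex/Em 405/460 nm, expressed as triamterene-equivalent signal.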

[16] = target: Glucocorticoid receptor (Homo sapiens) (UniProt P04150); assay: qHTS assay to identify small molecule agonists of the glucocorticoid receptor (GR) signaling pathway (AID 720691; active = well fitted activation curve with a large enough effect in the signal ratio in the repeat runs, not every such curve was filed as active; the % refers to the signal ratio)
Glucocorticoid receptor (Homo sapiens), sequence (P04150 whole entry, looked up): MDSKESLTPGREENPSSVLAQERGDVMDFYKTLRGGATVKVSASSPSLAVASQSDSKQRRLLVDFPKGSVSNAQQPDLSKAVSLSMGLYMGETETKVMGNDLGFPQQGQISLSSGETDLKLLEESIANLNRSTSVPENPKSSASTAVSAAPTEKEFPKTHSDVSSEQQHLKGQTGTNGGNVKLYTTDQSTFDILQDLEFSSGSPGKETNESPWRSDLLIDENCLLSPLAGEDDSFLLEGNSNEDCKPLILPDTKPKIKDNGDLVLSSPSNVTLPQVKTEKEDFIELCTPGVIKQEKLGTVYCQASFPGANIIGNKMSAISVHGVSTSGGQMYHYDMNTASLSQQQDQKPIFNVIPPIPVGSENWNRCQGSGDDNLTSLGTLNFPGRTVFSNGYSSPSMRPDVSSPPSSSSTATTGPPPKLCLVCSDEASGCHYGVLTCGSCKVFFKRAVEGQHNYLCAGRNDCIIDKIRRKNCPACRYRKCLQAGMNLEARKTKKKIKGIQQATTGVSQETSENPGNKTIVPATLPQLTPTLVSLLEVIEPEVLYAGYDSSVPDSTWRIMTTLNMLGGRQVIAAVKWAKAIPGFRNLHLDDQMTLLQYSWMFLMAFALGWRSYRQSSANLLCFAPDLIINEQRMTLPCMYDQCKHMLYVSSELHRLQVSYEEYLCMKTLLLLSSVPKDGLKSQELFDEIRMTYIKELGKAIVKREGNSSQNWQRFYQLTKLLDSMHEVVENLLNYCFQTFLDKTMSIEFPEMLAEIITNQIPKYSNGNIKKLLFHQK
Method in brief: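 Beta-lactamase reporter activity, read as fluorescence intensity, was measured in GR-bla HeLa cells exposed to compounds for 18 h at 37 C and then loaded with LiveBLAzer B/G FRET substrate for 2 h at room temperature.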

[17] = qHTS assay to test for compound auto fluorescence at 535 nm (green) in HEK293 cells (AID 720680)
[18] = target: Glucocorticoid receptor (Homo sapiens) (UniProt P04150); assay: qHTS assay to identify small molecule antagonists of the glucocorticoid receptor (GR) signaling pathway (AID 720692; active = well fitted inhibition curve with a large enough effect in the signal ratio in the repeat runs, not every such curve was filed as active; the % refers to the signal ratio)
Method in brief: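 Fluorescence from cleaved LiveBLAzer B/G FRET substrate reports GRE-driven beta-lactamase in HeLa cells; compounds are tested against 5 nM dexamethasone (final) over 18 h at 37 C, substrate incubation 2 h at room temperature.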
% is set by controls: 0 for no effect and ±100 for the full control effect.

CC(C)(N)Cc1ccc(Cl)cc1
inactive: outcome [1] | Potency [2] | Potency [3] | Potency [4] | outcome [5] | outcome [6] | outcome [7] | outcome [8] | outcome [9] | outcome [10] | outcome [11] | outcome [12] | outcome [13] | outcome [14] | outcome [15]

CC(C)c1ccc(O)cc1
inactive: outcome [1] | Potency [2] | Potency [3] | Potency [4] | outcome [5] | outcome [6] | outcome [7] | outcome [8] | outcome [9] | outcome [10] | outcome [11] | outcome [12] | outcome [13] | outcome [14] | outcome [15] | Potency [16]

O=P(O)(O)CN(CP(=O)(O)O)CP(=O)(O)O
inactive: outcome [1] | Potency [2] | Potency [3] | Potency [4] | fluorescence, relative to Rose Bengal [5] -0.158% [at 18.6 µM] | fluorescence, % of fluorescein control [6] -0.0161% [at 18.6 µM] | fluorescence, % of fluorescent control [8] 0.149% [at 18.6 µM] | fluorescence, % of fluorescein [17] -0.175% [at 18.6 µM] | fluorescence, % of fluorescent control [9] -0.0261% [at 18.6 µM] | fluorescence, % of fluorescent control [11] 0.0352% [at 18.6 µM] | fluorescence, % of Rose Bengal [12] -0.0485% [at 18.6 µM] | fluorescence, % of fluorescent control [13] -0.13% [at 18.6 µM] | fluorescence, % of fluorescein control [14] 0.0644% [at 18.6 µM] | fluorescence, % of fluorescent control [15] -0.044% [at 18.6 µM] | Potency [16] | Potency [18]

O=C(O)CBr
inactive: outcome [1] | Potency [2] | Potency [3] | Potency [4] | outcome [6] | outcome [8] | outcome [17] | outcome [10] | outcome [11] | outcome [12] | outcome [13] | outcome [14] | outcome [15]

CCCN1CCC[C@@H]2Cc3nc(N)ncc3C[C@H]21
inactive: outcome [1] | Potency [2] | Potency [3] | Potency [4] | outcome [5] | outcome [6] | outcome [7] | outcome [8] | outcome [17] | outcome [9] | outcome [11] | outcome [12] | outcome [13] | outcome [14] | outcome [15]

Cc1ccc(Cl)c(O)c1
inactive: outcome [1] | Potency [2] | Potency [3] | Potency [4] | outcome [5] | outcome [6] | outcome [7] | outcome [8] | outcome [17] | outcome [9] | outcome [10] | outcome [11] | outcome [12] | outcome [13] | outcome [14] | outcome [15] | Potency [16] | Potency [18]

CCC(C)(C#N)N=NC(C)(C#N)CC (stereo not given)
inactive: outcome [1] | Potency [2] | Potency [3] | Potency [4] | outcome [6] | outcome [7] | outcome [8] | outcome [17] | outcome [10] | outcome [11] | outcome [13] | outcome [14] | outcome [15]

BrCC1CO1 (stereo not given)
inactive: outcome [1] | Potency [2] | Potency [3] | Potency [4] | outcome [5] | outcome [6] | outcome [7] | outcome [8] | outcome [9] | outcome [10] | outcome [12] | outcome [13] | outcome [14] | outcome [15] | Potency [16] | Potency [18]

C=C1C[C@@H]2[C@H](CC[C@]3(C)C(=O)CC[C@@H]23)[C@@]2(C)C=CC(=O)C=C12
inactive: outcome [1] | Potency [2] | Potency [3] | Potency [4] | outcome [5] | outcome [6] | outcome [7] | outcome [8] | outcome [17] | outcome [9] | outcome [10] | outcome [11] | outcome [12] | outcome [13] | outcome [14] | outcome [15]

O=S1(=O)OCCO1
inactive: outcome [1] | Potency [2] | Potency [3] | Potency [4] | outcome [5] | outcome [6] | outcome [7] | outcome [8] | outcome [17] | outcome [9] | outcome [10] | outcome [11] | outcome [12] | outcome [13] | outcome [14] | outcome [15] | Potency [16]

CC(C)N(Cc1ccccc1)C(=O)C(C)(C)C
inactive: outcome [1] | Potency [2] | Potency [3] | Potency [4] | outcome [5] | outcome [6] | outcome [7] | outcome [8] | outcome [17] | outcome [9] | outcome [11] | outcome [12] | outcome [14] | outcome [15]

CC[C@H](O)C(C[C@H](C)N(C)C)(c1ccccc1)c1ccccc1
inactive: outcome [1] | Potency [2] | Potency [3] | Potency [4] | outcome [5] | outcome [6] | outcome [7] | outcome [8] | outcome [9] | outcome [10] | outcome [11] | outcome [12] | outcome [13] | outcome [14] | outcome [15] | Potency [16] | Potency [18]

CNC(=O)Oc1cc(C)c(N(C)C)c(C)c1
inactive: outcome [1] | Potency [2] | Potency [3] | Potency [4] | outcome [5] | outcome [6] | outcome [7] | outcome [8] | outcome [17] | outcome [10] | outcome [12] | outcome [13] | outcome [14] | outcome [15] | Potency [16] | Potency [18]

CC(=NC#N)N(C)Cc1ccc(Cl)nc1
inactive: outcome [1] | Potency [2] | Potency [3] | Potency [4] | outcome [5] | outcome [6] | outcome [8] | outcome [9] | outcome [10] | outcome [12] | outcome [14] | outcome [15]

CN1C(=O)COc2c(C(=O)NC3CN4CCC3CC4)cc(Cl)cc21 (stereo not given)
inactive: outcome [1] | Potency [2] | Potency [3] | Potency [4] | outcome [5] | outcome [6] | outcome [7] | outcome [8] | outcome [17] | outcome [9] | outcome [11] | outcome [12] | outcome [13] | outcome [14] | outcome [15]

COc1ccc(C=O)cc1O
inactive: outcome [1] | Potency [2] | Potency [3] | Potency [4] | outcome [5] | outcome [6] | outcome [7] | outcome [8] | outcome [17] | outcome [9] | outcome [12] | outcome [13] | outcome [14] | outcome [15] | Potency [16] | Potency [18]
